These results are taken from PubChem BioAssay AID434958 (Southern Research Specialized Biocontainment Screening …, 2010).

The campaign covered roughly 1,200 compounds. About 400 (33%) were called active. Not all results are given here. Entries with a potency or affinity are not part of this list. Values without a mark were called inactive. How the calls were made is not given here.

This test in a line: mammalian cell cytotoxicity, dose response, cytotoxicity control (AID 434958).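 Further: cells exposed to compound for 72 hours before readout.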 The conditions noted are these: cytotoxicity counter-screen; series mostly up to 40 µM; viability: at the top concentration. (In general: A counterscreen serves to expose hits that act by an unwanted route or on another target.)
As to `COc1ccc(NC(=O)COC(=O)Cc2ccc(-c3ccccc3)cc2)c(OC)c1`, the viability (usually a read-out of living cells in per cent, often relative to untreated cells) is 94.5%.

Turning to `COc1ccccc1NC(=O)COc1ccc(CO)cc1Cl`, the “viability” value is 93.6%. As for `COc1cccc(C(=O)C2CCCN(Cc3ccccn3)C2)c1` (configuration not stated), the figure is 97.5%; as for `COc1ccc(-c2cc3cc(OC)c(OC)cc3c(C)n2)cc1`, 81.3%; as for `COc1ccc(OC)c2nc(-c3ccc4c(c3)OCO4)ccc12`, 84.1%. To `CC(=O)c1c(OC(=O)c2cccc(Cl)c2)c2ccccc2n1C` belongs 102%.

For `CCOC(=O)c1ccc(N2CN(C3CCCCC3)CNC2=S)cc1`, the “viability” value was 95.3%. As for `N=C1C(c2nc3ccccc3[nH]2)=C(O)CN1c1ccc(F)cc1`, the figure is 92.2%; as for `Cn1c2ccccc2c(=O)c2cc(C#CC3(O)CCCCC3)ccc21`, 85.6%; as for `O=C(O)C1CC(=O)N(c2ccc(OCc3ccccc3Cl)cc2)C1` (configuration not stated), 103%.

In the case of `CSc1ccccc1C(=O)Nc1cccc([N+](=O)[O-])c1C`, the “viability” value was 96.2%. To `Cc1nn(-c2ccccc2)c(N2CCCC2)c1/C=C1\N=C(c2ccc(F)cc2)OC1=O` belongs 99.7%; to `Cc1cc(C)nc(SCC(=O)Nc2ccccc2[N+](=O)[O-])n1`, 104%. Regarding `Cc1sc2nc(C(C)(C)C)oc(=O)c2c1C`, the “viability” value was 104%. With `CC/C(=N\NC(=O)c1ccc(-c2ccccc2)cc1)C12CC3CC(CC(C3)C1)C2`, the “viability” value is 89.7%. To `CCCCOc1ccc(C(=O)Oc2cccnc2)cc1` belongs 83.7%; to `CN(C)S(=O)(=O)c1ccc(C(=O)OCC2CC2(Cl)Cl)cc1` (configuration not stated), 101%; to `N/C(=N\c1nc2ccccc2o1)NC(=O)c1ccccc1Br`, 101%. To `CCOC(=O)N1CCN(C(=O)CSc2nnc(COc3ccccc3)o2)CC1` belongs 98.8%; to `O=C1C(Cl)=C(N2CCCCC2)C(=O)N1c1ccccc1`, 98.2%; to `CCNC(=S)N/N=C1\C(=O)c2cccc3cccc1c23`, 92.7%. As for `O=C(CSc1ncnc2c1cnn2-c1ccccc1)Nc1ccc2c(c1)OCO2`, the figure is 105%. Regarding `Fc1ccc(-c2csc(NC(=S)Nc3ccccc3)n2)cc1`, the “viability” value is 92.4%.

As to `O=C(CCC(=O)Nc1ccccc1)NNC(=O)c1ccco1`, the “viability” value is 97.8%. As for `Cc1ccccc1OCC(=O)Nc1ccccc1N1CCOCC1`, the figure is 87.5%. To `Cc1ccc(C)c(NC(=O)c2cc(-c3cccnc3)nc3ccccc23)c1` belongs 90.4%; to `COc1cccc(NC(=O)C2CC2)c1`, 102%; to `c1ccc(Nc2ncnc3c2oc2ccccc23)cc1`, 91.8%.

For `C=CCNC(=S)NC(=O)c1csc([N+](=O)[O-])c1`, the “viability” value was 94.3%.

As for `COC(=O)c1ccc(/C=N\NC(=O)c2ccc(C)cc2Cl)cc1`, the “viability” value was 103%. To `CC1CCN(CCOc2ccc(OCc3ccccc3)cc2)CC1` belongs 86.6%. In the case of `Cc1ccc(S(=O)(=O)NCCCCCC(=O)Nc2ccccn2)cc1`, the “viability” value is 103%. To `Cn1c(O)c(/C=C2/C=CC=N2)c(=O)[nH]c1=O` belongs 103%. As for `COc1ccc(NC(=O)c2cc(C)nc3ccccc23)c(OC)c1`, the figure is 96.7%; as for `Cc1cc(C)c(C)c(S(=O)(=O)N2C(=S)NC(=O)C2CC(C)C)c1C` (configuration not stated), 90.3%; as for `CC(=O)c1ccc(OC(=O)N(c2ccccc2)c2ccccc2)cc1`, 95.2%. Regarding `CN(C)C1=C(Cl)C(=O)N(c2ccc(Cl)c(Cl)c2)C1=O`, the “viability” value is 96.3%. Consider `CCCCOc1ccccc1NC(=O)c1ccco1`, for which the “viability” value was 87.3%.

`O=c1c2c3n(c(=S)nc2[nH]n1-c1ccccc1)CCCCC3`: the “viability” value was 96.8%.

Take `Cc1cc(/C=N/NC(=O)CC#N)c(C)n1-c1ccc([N+](=O)[O-])cc1`: the “viability” value is 90.9%. With `CCN(CC(=O)Nc1ccc2c(c1)OCCO2)C(=O)c1ccc([N+](=O)[O-])s1`, the “viability” value is 98%.

In the case of `COc1ccc(NCC(=O)N/N=C/C(C)c2ccccc2)cc1` (configuration not stated), the “viability” value was 104%. Consider `COc1ccc(N2C(=O)NC(=O)/C(=C\c3ccc([N+](=O)[O-])s3)C2=O)cc1`, for which the “viability” value is 93.5%. Take `CCCc1cc(C(=O)OCC(=O)N2CCN(c3ccc(OC)cc3)CC2)sc1C`: the “viability” value was 92%. As for `COc1cc(C(=O)NNC(=O)c2cc(-c3ccccc3)n[nH]2)cc(OC)c1C`, the “viability” value was 88.9%. `COc1ccc(C2c3c(C)nn(-c4ccccc4)c3NC(=O)N2c2ccccc2)cc1` (configuration not stated): the “viability” value is 94%.

Consider `CCOC(=O)C1CSC(CC(=O)Nc2ccc(Cl)c(Cl)c2)C(=O)N1` (configuration not stated), for which the “viability” value was 102%. On to `CCOC(=O)C1CCN(c2ccc(C(N)=O)cc2[N+](=O)[O-])CC1`, for which the “viability” value is 96.3%. Turning to `CCCCC(=O)NC(=S)Nc1ccc(NC(=O)C(C)C)c(OC)c1`, the “viability” value was 97.8%. As for `O=C1C(Cl)=C(N2CCCCCC2)C(=O)N1c1ccc(Br)cc1`, the figure is 96.8%; as for `CCOCC(=O)Nc1cc(C(F)(F)F)ccc1Oc1cccc(Br)c1`, 84.7%; as for `COc1cc(OC)c(C(=O)Nc2cccc3ccccc23)cc1OC`, 100%. As for `C/C(=N\OCC(=O)Nc1nc2ccccc2s1)c1ccccc1`, the figure is 82.3%; as for `CCCCNC(=O)c1onc(CSc2ccc(OC)cc2)c1C(=O)O`, 96.6%. For the compound `COC(=O)c1c(NC(=O)C2c3ccccc3Oc3ccccc32)sc(C)c1C`, the “viability” value was 83.2%. To `COc1ccc(Cl)cc1NC(=O)C/C(C)=N/NC(=O)CC#N` belongs 94.8%; to `COc1ccc(OC)c(NC(=O)c2ccccc2SC)c1`, 102%.

Regarding `O=C(CCSc1ccccc1)Nc1nc2c(s1)CCCC2`, the “viability” value was 110%. In the case of `CCOC(=O)C(=CNc1ccc2c(c1)c1ccccc1n2CC)C(=O)OCC`, the “viability” value was 92.9%. For the compound `Cc1cc(C)cc(SCc2noc(C(=O)NC(C)C)c2C(=O)O)c1`, the “viability” value was 93.7%.

As to `COc1ccccc1C(=O)Nc1ccc2c3c(cccc13)CC2`, the “viability” value was 92.7%. As to `CCOC(=O)CNC(=O)/C(=C\c1ccc(F)cc1)NC(=O)c1ccccc1`, the “viability” value is 89.3%. As for `CC(/C=N/NC(=O)c1cc(C(C)(C)C)[nH]n1)=C\c1ccccc1`, the figure is 88.1%. Take `C/C(CC(=O)NCc1ccco1)=N\NC(=O)CC#N`: the “viability” value was 87%. As to `COc1ccc(/C(O)=C/C(=O)C(=O)NNC(=O)C(O)(c2ccccc2)c2ccccc2)cc1`, the “viability” value is 111%. `CCOC(=O)c1cc(-c2ccccc2)sc1NC(=O)C(C)N1C(=O)NC(C)(c2ccc(Cl)cc2)C1=O` (configuration not stated): the “viability” value is 82.2%. As for `Cc1ccc(C)c(CSc2nnc(C)c(=O)n2N)c1`, the figure is 92.7%. For `O=C(/C=C/c1cc(Br)ccc1F)OCC(=O)N1CCCC1`, the “viability” value was 109%. To `CCc1cc(C(=O)O)c(NC(=O)/C=C/c2ccc(OC)cc2)s1` belongs 95.8%. Consider `CC(C)Oc1ccc(N2CC(C(=O)Nc3ccccc3F)CC2=O)cc1` (configuration not stated), for which the “viability” value is 94.2%. To `CSc1nnc(-c2ccc(NC(N)=S)cc2)o1` belongs 98.6%. `Cc1ccc(S(=O)(=O)N[C@H](C(=O)OCn2nnc3ccccc3c2=O)C(C)C)cc1`: the “viability” value was 84.8%. To `O=C(CNC(=O)c1ccc(Br)cc1)NCC(=O)OCc1ccc(Cl)cc1` belongs 100%. In the case of `O=C(CSC1CS(=O)(=O)c2cc([N+](=O)[O-])ccc21)NNC(=O)c1ccccc1` (configuration not stated), the “viability” value was 91.9%.

Take `O=C1O/C(=C/c2ccccc2)N=C1c1ccccc1`: the “viability” value was 96%. `NNC(=S)Nc1ccc(C(F)(F)F)cc1Cl`: the “viability” value is 100%. With `CCCOc1ccc(C2Nc3cccc4cccc(c34)N2)cc1`, the “viability” value was 102%. As for `Cc1cccc(NC(=O)c2cc3ccccc3c(=O)o2)n1`, the “viability” value is 87.8%.

Turning to `O=C(CCSc1nnc(-c2ccncc2)o1)Nc1ccccc1Cl`, the “viability” value is 105%. Regarding `COc1cccc(/C=N/NC(N)=S)c1OS(=O)(=O)c1ccccc1`, the “viability” value was 97.5%. As for `COc1cccc(/C=N/Nc2nc(N3CCCC3)nc(N3CCCC3)n2)c1O`, the “viability” value is 111%. To `COC(=O)c1ccccc1NC(=O)CSCC(=O)Nc1ccc(F)cc1` belongs 95.4%; to `Cc1ccc(N=Cc2c(O)ccc3ccccc23)cc1F`, 80.5%. Consider `O=C(CSc1ncn[nH]1)Nc1cccc2ccccc12`, for which the “viability” value was 97.2%. Consider `COc1ccccc1/C=N/NC(=S)Nc1cccnc1`, for which the “viability” value was 99.7%. To `CONC(=O)c1cc(OCC(F)(F)F)ccc1OCC(F)(F)F` belongs 111%; to `COC(=O)c1cccc(NC(=S)NCCC2=CCCCC2)c1`, 86.8%. To `O=C(NCC1COc2ccccc2O1)C1CCC(CNc2c(N3CCCCC3)c(=O)c2=O)CC1` (configuration not stated) belongs 104%; to `Cc1ccc(-n2ncc(-c3nnc(SCC(=O)NC4CCCC4)o3)c2N)cc1C`, 91.1%.

As to `COc1cc(C(F)(F)F)nc2ccc(C#CCOC(=O)Nc3ccccc3)cc12`, the “viability” value is 81.5%. To `O=C(CN1CCC(O)(c2ccc3c(c2)OCO3)CC1)OC1CCCCC1` belongs 94.6%; to `COc1ccc2nc(NC(=O)c3ccc(Br)s3)sc2c1`, 93.6%. For the compound `COc1ccc(C(=O)Nc2nc3ccc(OC)cc3s2)cc1`, the “viability” value is 96.8%.

For `O=C(COC(=O)c1ccc([N+](=O)[O-])s1)NCc1ccc(F)cc1`, the “viability” value was 95.4%.

Regarding `CCOc1ccc(NC(=S)Nc2cccnc2)cc1`, the “viability” value was 90.6%.

Regarding `Cc1c(C(=O)Nc2cccnc2)oc2ccc(Br)cc12`, the “viability” value was 85.6%. For `COc1cc(NC(=O)C2CCCCC2)c(OC)cc1NC(=O)CN1CCCCC1`, the “viability” value was 85.1%. Regarding `Cc1nnc(SCc2ccc(C(=O)Nc3cc(Cl)ccc3C)cc2)s1`, the “viability” value was 110%. As for `Cc1ccc(S(=O)(=O)NCCCCCC(=O)Nc2nccs2)cc1`, the figure is 83.2%. For `CCc1ccc2nc(/N=C(\N)NC(=O)c3ccccc3)nc(C)c2c1`, the “viability” value is 91%.

With `COc1ccc(C(=O)Nc2ccc(C(=O)OCC(=O)c3ccccc3)cc2)cc1`, the “viability” value was 82.4%. To `O=S1(=O)CCO[C@H]2Cc3ccccc3[C@H]2N1Cc1ccc(Cl)cc1` belongs 93.3%; to `Cc1ccc(SCCNC(=O)c2ccc(C)c([N+](=O)[O-])c2)cc1`, 94.3%; to `Cc1ccc(NC(=O)O/N=C/c2c(C)nn(C(C)(C)C)c2C)cc1Cl`, 112%. As for `COc1ccc(-c2csc(NC(=O)c3c(C)noc3C)n2)cc1`, the figure is 88%.

Take `O=C1CCNc2c(Cl)cccc21`: the “viability” value was 108%.

For `Cc1ccc(NC(=O)CSc2nnc([C@@H]3CCCN3C(=O)OC(C)(C)C)o2)c(C)c1`, the “viability” value is 106%.

On to `CCCCCNCc1cccc(Br)c1`, for which the “viability” value was 87.9%. As to `O=C1C2CCN(CC2)C1Cc1ccc(OCCOc2ccccc2)cc1` (configuration not stated), the “viability” value is 94.3%. As for `Nc1ccc(C(=O)O)c(O)c1`, the “viability” value is 101%. Take `COc1ccc(C(=O)NC(=S)Nc2ccc(S(=O)(=O)Nc3cc(C)on3)cc2)cc1OC`: the “viability” value was 96.6%.

For the compound `Cc1nn(C)c(C(=O)NC(=S)Nc2ccccc2Br)c1Cl`, the “viability” value is 91.1%.

On to `Cc1cc(C(=O)Nc2nnc(-c3ccccc3)s2)no1`, for which the “viability” value is 91.2%. To `O=C(Nc1ccc(F)cc1)c1sc2cc(C(F)(F)F)cnc2c1-c1cccs1` belongs 89.1%; to `Cc1ccc(NC(=O)CCS(=O)(=O)c2cccc3nonc23)cc1`, 102%. As for `CCOc1ccc(-c2nnc(-c3cccs3)o2)cc1OCC`, the figure is 93.4%; as for `CC(=O)c1c(C)[nH]c(C(=O)OCC(=O)Nc2nnc(-c3ccccc3)o2)c1C`, 86.6%.
